# An excerpt weighted towards active compounds, which were near 12% of everything screened.
# Sfp PPTase inh: blocks B. subtilis Sfp PPTase activity. Biochemical Sfp PPTase activity, qHTS. Potency, µM, for the others: largest response in the series, negative = inhibition, usual class: inhibitors. AID 1490. hit rate 3.5% among 310,000. Q9F4F7;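 note: the enzyme is Sfp with the accession as filed and its product quenches rhodamine fluorescence; 0% = enzyme reaction without inhibitor and -100% = no enzyme wells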
#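 Reaction rates are the 30-min fluorescence difference (ex 525, em 598 nm) in wells containing 15 nM Sfp, 5 uM rhodamine-CoA and 12.5 uM BHQ-2-YbbR at pH 7.6 with 10 mM MgCl2.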
# BAZ2B inh: blocks human BAZ2B | Potency, µM (series often up to 114 µM), for inactives: at the top dose activity change, negative = inhibition, usual class: inhibitors | AlphaScreen BAZ2B-H3K14Ac peptide displacement | hit rate 4.4% among 360,000 | Q9UIF8 | AID 504333; note: % is set by controls: 0 for no effect and ±100 for the full control effect; nearly all actives have a fitted effect of over 60% in size
#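 AlphaScreen luminescence quantifies BAZ2B engagement of H3K14Ac peptide; the protein and biotinylated peptide are both at 50 nM final, buffer PBS pH 7.4 with 0.01% Tween-20, all steps at room temperature.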
# HP1b chromo inh: HP1-beta chromodomain-methylated histone interaction inhibition. hit rate 0.56% among 390,000. AlphaScreen HP1-beta / biotin-H3K9me3 peptide binding. P83916. AID 540317. Potency, µM (titrated, usually from 114 µM), without a hit: at the top dose activity change, negative = inhibition, most hits filed as inhibitors; note: nearly all actives have a fitted effect of over 70% in size
#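 Compound inhibition of the preformed complex between 50 nM HP1-beta and 50 nM biotinylated H3K9me3 peptide was read by AlphaScreen. Buffer was PBS pH 7.4 with 0.01% Tween-20. Incubations ran 30 min at room temperature, with 10 ug/mL donor/acceptor beads.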
# JMJD2A Tudor inh: JMJD2A Tudor domain (human) inhibition; O75164; AlphaScreen JMJD2A-Tudor / H3K4me3 peptide binding; Potency, µM (titrated, usually from 114 µM), without a hit: at the top dose activity change, negative = inhibition, hits mostly inhibitors; hit rate 4.4% among 390,000; note: % is set by controls: 0 for no effect and ±100 for the full control effect; nearly all actives have a fitted effect of over 50% in size
# Target sequence (O75164 whole entry, looked up, the tested form may be a part): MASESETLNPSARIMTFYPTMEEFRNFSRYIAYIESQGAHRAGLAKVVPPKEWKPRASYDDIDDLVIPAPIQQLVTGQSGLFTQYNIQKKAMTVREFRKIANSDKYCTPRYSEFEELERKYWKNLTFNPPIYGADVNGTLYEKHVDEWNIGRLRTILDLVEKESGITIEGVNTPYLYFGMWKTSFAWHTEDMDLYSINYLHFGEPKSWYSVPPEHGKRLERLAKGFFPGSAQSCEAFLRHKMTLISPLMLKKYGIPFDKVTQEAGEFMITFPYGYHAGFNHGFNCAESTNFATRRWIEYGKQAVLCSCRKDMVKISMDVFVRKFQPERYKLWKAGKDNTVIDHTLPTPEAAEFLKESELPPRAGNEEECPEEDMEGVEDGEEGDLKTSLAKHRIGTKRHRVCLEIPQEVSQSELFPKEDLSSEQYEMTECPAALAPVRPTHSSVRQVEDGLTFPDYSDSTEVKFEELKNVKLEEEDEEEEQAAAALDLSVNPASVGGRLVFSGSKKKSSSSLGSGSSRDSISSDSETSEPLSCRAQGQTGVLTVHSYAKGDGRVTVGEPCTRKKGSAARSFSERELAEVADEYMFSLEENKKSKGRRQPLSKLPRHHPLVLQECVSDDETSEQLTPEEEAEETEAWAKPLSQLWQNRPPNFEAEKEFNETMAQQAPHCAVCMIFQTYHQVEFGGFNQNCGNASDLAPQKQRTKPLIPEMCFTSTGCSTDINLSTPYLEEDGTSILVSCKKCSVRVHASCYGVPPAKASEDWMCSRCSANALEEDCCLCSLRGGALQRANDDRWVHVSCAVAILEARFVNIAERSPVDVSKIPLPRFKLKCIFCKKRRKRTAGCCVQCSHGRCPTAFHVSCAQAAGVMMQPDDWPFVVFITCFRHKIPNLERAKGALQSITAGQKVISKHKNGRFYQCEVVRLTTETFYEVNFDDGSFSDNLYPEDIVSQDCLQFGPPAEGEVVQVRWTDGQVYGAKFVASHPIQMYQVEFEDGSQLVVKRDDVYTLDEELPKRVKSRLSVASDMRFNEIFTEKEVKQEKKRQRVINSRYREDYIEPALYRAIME
# G9a block: G9a (human) methyltransferase inhibition. Q96KQ7. G9a H3K9 monomethylation, AlphaScreen, 2 h. Potency, µM (doses to about 102 µM), for the others: at the highest dose activity, negative = inhibition, hits mostly inhibitors. hit rate 8.8% among 350,000. AID 504332; note: % is set by controls: 0 for no effect and ±100 for the full control effect; nearly all actives have a fitted effect of over 75% in size
#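 G9a (20 nM) preincubated 15 min RT with compounds, then 500 nM biotinylated H3K9 peptide and 20 uM SAM added; 2 h RT reaction. Monomethyl-H3K9 product detected by AlphaScreen with anti-H3K9me1 antibody, streptavidin donor and anti-rabbit IgG acceptor beads.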
# * = called active by the depositor; ? = inconclusive; · = no result shown; ! = not confirmed by another sample; [ ] = remark or other dose. Calls come from the whole dose curve; as a rule, active = well fitted curve in the direction sought with a large enough effect; inconclusive = small, poorly fitted or top-dose-only effect, or another doubt; inactive = no such curve, though single readings can be large; an effect the other way counts as inactive or inconclusive. Potency is the fitted concentration of half-maximal effect.
SMILES,Sfp PPTase inh,BAZ2B inh,HP1b chromo inh,JMJD2A Tudor inh,G9a block
O=c1[nH][nH]c(C(F)(F)F)c1/C=N/N1CCOCC1,-7.5%,-28.9%,23.2%,-15.1%,39.8µM*
CN1CCN(c2ccc(NC(=O)c3ccccc3Br)cc2)CC1,13.8%,-13.6%,22.9%,-15.5%,?
CCc1ccc(-c2csc(NC(=O)Oc3ccccc3)n2)cc1,14.6%,-33.1%,-5.9%,-30.8%,44.7µM*
O=C(c1cc2cccc([N+](=O)[O-])c2oc1=O)N1CCOCC1,2.8%,1.8%,19.9%,-1.7%,-1.5%
CC(OC(=O)CCN1C(=O)c2cccc([N+](=O)[O-])c2C1=O)C(=O)Nc1cc(Cl)cc(Cl)c1 (centres undefined),-11.9%,-34.2%,3.7%,-22.9%,25.1µM*
COc1ccc(/C=C/C(=O)Nc2ccc(C(N)=O)cc2)cc1OC,21.5%,-11.8%,32.4%,2.1%,-2.9%
CS(=O)(=O)Cc1ccc(C(=O)NC2CCCc3ccccc32)cc1 (centres undefined),8.2%,1.8%,6.9%,-12.9%,11.0%
COc1ccc(NC2c3ccccc3C(=O)N2Cc2ccc3c(c2)OCO3)cc1 (centres undefined),-10.7%,50.1µM*,?,39.8µM*,44.7µM*
CCCCCCCCCCCCCCCC[N+](C)(C)CCl,·,·,30.7%,-4.2%,·
CC(C)c1nnc(NC(=O)c2cccc(NC(=O)C(F)(F)F)c2)s1,?,-11.7%,-6.6%,-12.1%,12.6µM*
Cc1ccccc1CSCC(=O)NC1CCCC1,9.5%,-2.1%,54.6%,-21.9%[11.4 µM],24.7%[12.7 µM]
Cc1c(NC(=O)C(C)OC(=O)c2cc(Cl)nc(Cl)c2)c(=O)n(-c2ccccc2)n1C (centres undefined),11.6%,9.0%,14.9%,-16.4%,14.3%[59 µM]
N#Cc1cccc(-c2nccc(-n3ccnc3)n2)c1,50.1µM*,·,·,·,?
COc1ccc(OC)c(NC(=O)C2CCCCC2C(=O)O)c1 (centres undefined),2.9%,-0.9%,27.7%,-7.4%,10.6%[59 µM]
CC(C)Oc1ccc(C(=O)Nc2nc3ccccc3[nH]2)cc1,21.8%,1.7%,45.9%,-2.4%,24.4%
COc1ccc(C2(C(=O)Nc3ccc(S(=O)(=O)Nc4nc(C)cc(C)n4)cc3)CCCC2)cc1OC,3.8%,-10.8%,3.2%,-19.2%,50.1µM*
S=C(NCCCN1CCOCC1)N1CCN(c2cccc(Cl)c2)CC1,?,-21.1%,9.2%,-33.1%,31.6µM*
c1ccc(Cn2c(CN3CCCC3)nc3ccccc32)cc1,19.6%,-26.8%[57.1 µM],35.1%,-33.1%,-1.7%
COc1cc(C(C#N)N2CCC(c3ccccc3)=N2)ccc1O (centres undefined),3.8%,-1.2%,23.5%,-4.6%,10µM*
CN(C)C(=S)NC(=O)C(c1ccccc1)c1ccccc1,6.0%,-22.9%,33.8%,-1.4%,79.4µM*
COc1cc(C2c3c(n[nH]c3C)C(=O)N2c2ccc(C)cc2)ccc1O (centres undefined),10.0%,-6.0%,45.6%,34.9%,50.1µM*
CCC(c1nnc(SCC(=O)NC2CCCCC2)n1Cc1ccccc1)N(C)C (centres undefined),·,13.1%,-14.9%,-10.5%,7.4%[59 µM]
C/C(=N\NC(=O)COc1ccc(C(C)(C)C)cc1)c1ccc2c(c1)OCCO2,16.7%,-33.7%,7.5%,?,5.1%[59 µM]
COc1ccc(CCNC(=O)[C@H](C)NC(=O)[C@@H]2CSC3c4ccccc4C(=O)N32)cc1 (some centres undefined),-5.7%,-6.5%,32.7%,-18.1%,-2.3%[0.0925 µM]
COc1ccc(C2C(C#N)=C(SC)NC3=C2C(=O)CC(C)(C)C3)cc1 (centres undefined),11.9%,4.0%,52.1%,-3.5%,25.1%[59 µM]
SMILES,Sfp PPTase inh,BAZ2B inh,HP1b chromo inh,JMJD2A Tudor inh,G9a block
CC(=O)Nc1cccc(C(=O)/C=C/c2ccc(/C=C/C(=O)c3cccc(NC(C)=O)c3)cc2)c1,2.5%,0.9%,·,·,0.6%[59 µM]
O=C(O)C1C2CCC(C2)C1C(=O)Nc1ccc(Cl)c(Cl)c1 (centres undefined),·,·,31.5%,8.7%,·
CCN(CC)C(=O)N1CCN(C)CC1,-9.5%,?,-19.2%,56.2µM*,14.1µM*!
CC1(C)CC(=O)C=C(NC2=CC3OC(c4ccccc4)OCC3OC2=O)C1 (centres undefined),28.2µM*,-0.4%,22.1%,-11.0%,?
COc1ccc(C(=O)Nc2ccc(S(=O)(=O)NC(C)=O)cc2)cc1,-16.4%,15.3%,19.6%,-11.3%,-31.5%[12.7 µM]
CCOC(=O)N1CCN(C(=O)c2ccc3c(c2)N(Cc2ccccc2)CCS3)CC1,1.5%,?,20.7%,-32.0%,?
Cc1[nH]n(C(N)=S)c(=O)c1N=Nc1ccc2ccccc2c1,11.1%,25.1µM*,?,44.7µM*,31.6µM*
O=C(c1cc2nc(-c3ccco3)cc(C(F)(F)F)n2n1)N1CCN(Cc2ccccc2)CC1,-9.4%,-9.2%,-1.1%,-10.4%,?
COc1ccc(NS(=O)(=O)c2c(C)n(C)c(=O)n(C)c2=O)cc1OC,1.4%,10.5%,30.7%,-10.4%,2.9%
CCOC(=O)c1ccc(NC(=O)c2nccnc2C(=O)O)cc1,-25.9%,?,15.1%,39.8µM*,28.2µM*
COc1ccccc1CCn1c(=O)cnc2cncnc21,14.7%,·,·,·,-1.5%[0.501 µM]
COc1ccc(C(=O)N2CCN(C)C(=O)[C@@H]2C)cc1OC1CCN(C(C)C)CC1,13.7%,1.9%,25.4%,-4.2%,35.9%
O=[N+]([O-])c1ccc(Nc2ccccn2)c([N+](=O)[O-])c1,1.5%,-32.5%,7.3%,-27.0%,·
O=C(c1ccc(Cl)cc1)[C@@H]1[C@@H]2C(=O)N(c3ccc(Cl)cc3)C(=O)[C@@H]2C2c3ccccc3C=NN21 (some centres undefined),27.6%,-7.2%,24.3%,-9.0%,-19.5%[59 µM]
COC(=O)c1cc(NC(=O)c2cccs2)ccc1N1CCOCC1,-14.5%,-2.6%,-1.9%,50.1µM*,?
COc1ccc(-n2nc(C(=O)N3CCCCC3)c3c4ccccc4n(C)c3c2=O)cc1Cl,·,·,67.3%,-9.3%,24.7%[59 µM]
C=CC(=O)Nc1cccc(Oc2ccnc(Nc3ccc(N4CCN(C)CC4)cc3)n2)c1,·,·,?,44.7µM*,·
COc1ccc(-n2c(-c3cc(-c4ccccc4)sc3N)n[nH]c2=S)cc1,-20.4%,-17.2%,36.1%,-15.2%,0.7%
COc1ccc2c(c1)C(=O)C(=O)N2,-10.4%,?,30.6%,-1.8%[57.1 µM],-10.5%[59 µM]
Cc1cccc(C2(c3cccc(C)c3)CC2C(=O)NCC2CCCO2)c1 (centres undefined),17.8%,0.0%,13.2%,79.4µM*,17.0%
O=Cc1c(NCc2ccc(Cl)cc2)c2ccccc2[nH]c1=O,4.7%,-23.0%,36.5%,5.4%,15.9%
Cc1nnc(N2C(=O)c3oc4ccccc4c(=O)c3C2c2ccco2)s1 (centres undefined),?,-13.2%,24.7%,-29.6%,20µM*
O=C(Nc1cccnc1)c1cccc(NC(=O)c2ccco2)c1,26.6%,4.8%,25.7%,-1.4%,39.8µM*
CCOC(=O)C1CCCN(Cc2cc(=O)oc3cc(C)c(C)cc23)C1 (centres undefined),6.2%,0.6%,42.2%,8.3%,?
COc1cccc(N2CC(C(=O)Nc3nnc(SCCN4CCOCC4)s3)CC2=O)c1 (centres undefined),1.7%,-10.3%,43.0%,-17.1%,39.8µM*

# Bioassay records (PubChem BioAssay)
